{"source": "PubChem BioAssay (Tox21)", "note": "Results filed as inconclusive are left out. Entries that show only a call come without a potency. Values without a mark were called inactive. Calls of active or inactive are those of the source. The call rests on the fitted dose curve; in most records, active means well fitted cell-killing curve with a large enough effect in the repeat runs; inconclusive means weak or mixed curves, or effect the other way; inactive means flat fitted curve, though single readings scatter. Potency means the concentration at half of the fitted maximal effect."}
{"test": "qHTS RealTime-Glo MT Cell Viability Assay in HEK293 cells - 8 hour (AID 1224887); further: nearly all actives have a fitted effect of over 50% in size; on activity change, negative = cytotoxicity: top concentration of the series differs between compounds", "details": "RealTime-Glo luminescence; series mostly up to 76.8 µM", "source_text": "U.S. Tox21 Program National Center for Advancing Translational Sciences [NCATS] NIH Chemical Genomics Center [NCGC] U.S. Environmental Protection Agency [EPA] National Institutes of Environmental Health Sciences [NIEHS] National Toxicology Program [NTP] U.S. Food and Drug Administration [FDA] Tox21 Assay Overview: Measure of cell viability is critical in the cell-base assay. Analysis of cell viability is necessary for the characterization of cell responses to cytotoxic drugs and environmental stress. A RealTime-Glo MT Cell Viability Assay to monitor cell viability in real time of continues cell culture during 40 hours of compound treatment was used to screen Tox21 10K library compounds in Hek293 cells. The RealTime-Glo MT Cell Viability Assay is a nonlytic, homogeneous, bioluminescent method to measure cell viability in real time using a simple, plate-based method. The assay involves adding NanoLuc luciferase and a cell-permeant prosubstrate to cells in culture. Viable cells reduce the proprietary prosubstrate to generate a substrate for NanoLuc luciferase. This substrate diffuses from cells into the surrounding culture medium, where it is rapidly used by the NanoLuc Enzyme to produce a luminescent signal. The signal correlates with the number of viable cells, making the assay well suited for cytotoxicity studies.\nTox21 Assay Protocol Summary: The mixture of Hek293 cell suspension and reagents were dispensed at 600cells/6 ul/well in 1536-well tissue culture treated black solid bottom plates using a Multidrop dispenser. After the assay plates were incubated at a 37 C/5% CO2 incubator for 5 hours, 23 nL of compounds dissolved in DMSO, positive and negative controls was transferred to the assay plate by a pintool work station. The plates were incubated at 37 C for 40 hours. The luminescence intensity were measured at 0h, 8h, 16h, 24h, 32h and 40h time points using ViewLux plate reader during compound treatment."}
{"compound": "CCCCN(CCCC)C(=S)S", "Potency": "inactive"}
{"compound": "O.O.O.O.O.O.O.O=S(=O)([O-])[O-].[Co+2]", "Potency": "inactive"}
{"compound": "COc1ccc2c3c1O[C@H]1[C@H](O)CC[C@H]4[C@@H](C2)N(C)CC[C@@]341", "Potency": "inactive"}
{"compound": "COc1ccc(Cc2nccc3cc(OC)c(OC)cc23)cc1OC", "Potency": "4.77 µM (active)"}
{"compound": "CCCCC/C=C\\C/C=C\\C/C=C\\C/C=C\\CCCC(=O)NCC(=O)O", "Potency": "inactive"}
{"compound": "CCCCn1cc[n+](C)c1.[Cl][Fe-]([Cl])([Cl])[Cl]", "Potency": "inactive"}
{"compound": "CC1CN1", "note": "(stereo not given)", "Potency": "inactive"}
{"compound": "CCCC[N+]1(C)CCCC1", "note": "(tested in a mixture with another compound)", "Potency": "inactive"}
{"compound": "Nc1c(Cl)c(Cl)c(Cl)c(Cl)c1Cl", "Potency": "inactive"}
{"compound": "Nc1nc(N)c(N)c(N)n1", "Potency": "inactive"}
{"compound": "CC(Cc1ccccc1)N(C)Cc1ccco1", "note": "(stereo not given)", "Potency": "inactive"}
{"compound": "O=c1[nH]c(Cl)c(Cl)cc1Cl", "Potency": "inactive"}
{"compound": "CC(O)C(=O)[O][Hg][c]1ccccc1", "note": "(stereo not given)", "Potency": "1.55 µM (active)"}
{"compound": "ClC(Cl)C(Cl)(Cl)Cl", "Potency": "inactive"}
{"compound": "CCc1cccc(C)c1N(C(=O)CCl)[C@@H](C)COC", "Potency": "inactive"}
{"compound": "c1ccc2nc(N3CCNCC3)ccc2c1", "Potency": "inactive"}
{"compound": "O=[N+]([O-])[O-].[Tl+]", "Potency": "inactive"}
{"compound": "CNC(C)(C)Cc1ccccc1", "Potency": "inactive"}
{"compound": "O=C(Nc1ccc(F)cc1F)c1cccnc1Oc1cccc(C(F)(F)F)c1", "Potency": "inactive"}
{"compound": "[O-][Cl+3]([O-])([O-])O", "Potency": "inactive"}
{"compound": "O=S(=O)(NS(=O)(=O)C(F)(F)F)C(F)(F)F", "Potency": "inactive"}
{"compound": "CC(=O)[O-].CC(=O)[O-].O.O.O.[Pb+2]", "Potency": "inactive"}
{"compound": "Cc1ccc([N+](=O)[O-])[c]2c1[O][Hg]2", "Potency": "3.79 µM (active)"}
{"compound": "CSC1=N[C@@](C)(c2ccccc2)C(=O)N1Nc1ccccc1", "Potency": "inactive"}
{"compound": "CC(=O)C(Cl)C(=O)N(C)C", "note": "(stereo not given)", "Potency": "inactive"}
{"compound": "O=C(CCCCl)c1ccc(F)cc1", "Potency": "inactive"}
{"compound": "CC(=O)[O-].CC(=O)[O-].CC(=O)[O-].[Sb+3]", "activity change, negative = cytotoxicity": "-4.44% [at 2.72 µM]"}
{"compound": "COc1cnc(OC)n2nc(NS(=O)(=O)c3c(OCC(F)F)cccc3C(F)(F)F)nc12", "Potency": "inactive"}
{"compound": "Nc1cc(Cl)ccc1Cl", "Potency": "inactive"}
{"compound": "CC(Cc1ccc2c(c1)OCO2)NO", "note": "(stereo not given)", "Potency": "inactive"}
{"compound": "CCCCCCC[CH2][Sn]([Cl])([Cl])[CH2]CCCCCCC", "Potency": "inactive"}
{"compound": "COP(=S)(OC)Oc1ccc([N+](=O)[O-])c(C)c1", "Potency": "inactive"}
{"compound": "O=C(N[C@H]1N=C(c2ccccc2F)c2cccc3c2N(CC3)C1=O)c1cc2ccccc2[nH]1", "Potency": "inactive"}
{"compound": "O=C1C(Cl)=C(Cl)C(=O)C(Cl)=C1Cl", "Potency": "21.8 µM (active)"}
{"compound": "CNC(=O)CSP(=O)(OC)OC", "Potency": "inactive"}
{"compound": "CCOP(=S)(OCC)Oc1cc(C)nc(N(CC)CC)n1", "Potency": "inactive"}
{"compound": "COC(=O)/C=C(\\C)OP(=O)(OC)OC", "Potency": "inactive"}
{"compound": "O=C(O)CCCCCCNC1c2ccccc2CCc2ccccc21", "Potency": "inactive"}
{"compound": "COP(=O)(OC)O/C(=C\\Cl)c1cc(Cl)c(Cl)cc1Cl", "Potency": "inactive"}
{"compound": "CC1CCCC1", "Potency": "inactive"}
